# A selection: hits, their analogues and other compounds. The true share with any hit is near 2.4%.
# FEN1 inh: blocks human flap endonuclease 1. 390,000 tested, 0.35% active. Recombinant FEN1 flap cleavage, fluorescence, 15 min. Potency, µM (doses to about 114 µM), without a hit: top-dose activity change, negative = inhibition, usual class: inhibitors. P39748; further: on the % scale 0 is the no-effect control and ±100 the full control effect; nearly all actives have a fitted effect of over 65% in size
#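 Concentration–response screening of FEN1 (10 nM): 15 min compound preincubation at room temperature, reaction started with 50 nM substrate and read at 0 and 15 min. Corrected, normalized data were fitted by a four-parameter Hill equation.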
# POLH inh: inhibitors of human DNA polymerase eta; Q9Y253; recombinant Pol eta, fluorescent DNA replication assay; Potency, µM (top dose mostly 114 µM), without a hit: top-dose activity change, negative = inhibition, hits mostly inhibitors; 390,000 tested, 1.2% active; AID 588591; further: on the % scale 0 is the no-effect control and ±100 the full control effect
#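 Pol eta at 10 nM preincubated with compounds 15 min at room temperature; reaction started with fluorescent substrate (50 nM final) and read kinetically at 0 and 10 min.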
# POLI inh: inhibitors of human DNA polymerase iota; Q9UNA4; Pol iota fluorescent replication assay, 10 min; Potency, µM (highest dose often 115 µM), for the others: top-dose activity, negative = inhibition, actives largely listed as inhibitors; 390,000 tested, 1% active
#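 Pol iota at 10 nM preincubated 15 min with compounds at room temperature; reaction started with fluorescent substrate, 50 nM final. Fluorescence read kinetically at 0 and 10 min; buffer-only wells as negative control.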
# WRN inhibitor: WRN helicase (human) inhibition | Q14191 | WRN helicase unwinding, fluorescent forked duplex, kinetic | Potency, µM (top dose mostly 114 µM), for inactives: top-dose activity change, negative = inhibition, actives largely listed as inhibitors | 360,000 tested, 0.46% active; further: on the % scale 0 is the no-effect control and ±100 the full control effect; nearly all actives have a fitted effect of over 55% in size
#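 WRN at 20 nM final was preincubated with compound for 15 min at room temperature; reaction started with 100 nM forked duplex oligonucleotide carrying fluorophore and quencher plus 2 mM ATP (final). Unwinding followed kinetically by red fluorescence (ex 525/em 598 nm).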
# POLB inh: DNA polymerase beta (human) inhibition; P06746; Pol beta primer extension/strand displacement, fluorescence kinetic; Potency, µM (doses to about 114 µM), for inactives: top-dose activity change, negative = inhibition, usual class: inhibitors; 340,000 tested, 1.3% active; AID 485314; further: on the % scale 0 is the no-effect control and ±100 the full control effect
#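 Pol beta (10 nM) and compounds were preincubated 15 min at room temperature, then 50 nM substrate (final) started primer extension/strand displacement. Reads were taken at 0 and 10 min; concentration-response data were fitted to a four-parameter Hill equation.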
# POLK inh: inhibitors of human DNA polymerase kappa; purified Pol kappa, fluorescent DNA synthesis assay, 10 min; Potency, µM (series often up to 107 µM), without a hit: at the highest dose activity, negative = inhibition, hits mostly inhibitors; 400,000 tested, 0.53% active; further: on the % scale 0 is the no-effect control and ±100 the full control effect
#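 Inhibition of 10 nM Pol kappa is measured by a fluorescent read-out at 0 and 10 min following addition of 50 nM substrate (final), with a 15-min room-temperature compound preincubation.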
# * marks the source's active call; other numbers are inactive results; ? = inconclusive; . = no result given; [ ] = remark or other dose. The call rests on the fitted dose curve; in most records, active means well fitted curve in the direction sought with a large enough effect; inconclusive means small, poorly fitted or top-dose-only effect, or another doubt; inactive means no such curve, though single readings can be large; an effect the other way counts as inactive or inconclusive. Potency means the concentration at half of the fitted maximal effect.
SMILES,FEN1 inh,POLH inh,POLI inh,WRN inhibitor,POLB inh,POLK inh
Oc1ccc(OCc2ccccc2)cc1,.,.,.,.,.,-12.1%[19.4 µM]
CCC[n+]1c(/C=C/c2c(OC)cc(OC)cc2OC)ccc2ccccc21,28.2µM*,.,?,.,.,-20.6%
CC1CCCCN1C(=O)Cn1c(SCC(=O)N(C)c2ccccc2)nc2ccccc21 (stereo not given),-2.9%,-7.3%,-14.6%,.,-18.2%,-1.3%[60.1 µM]
C#CCOc1ccc(C(=O)N(C)c2ccccc2I)cc1,8.4%,.,2.3%,.,.,20.3%
CCOC(=O)c1ccc(CN(Cc2ccc(F)cc2)S(=O)(=O)c2ccc(F)cc2)cc1,-13.0%,-16.5%,22.6%,.,4.0%,-6.7%[60.1 µM]
O=C(Cn1ncc2c3ccccc3n(Cc3cccc(Cl)c3)c2c1=O)Nc1ccc(F)cc1F,3.4%,?,?,.,22.4µM*,?
Cc1ccc(F)c(C2C3C=CCCC3(C)C(=O)N2Cc2ccccc2)c1 (stereo not given),-10.2%,.,-21.6%,.,.,-17.6%
NC(=O)CC(NC(=O)Cc1cccc2ccccc12)c1ccc(NC2CCN(Cc3ccccc3)CC2)c([N+](=O)[O-])c1 (stereo not given),1.7%,-3.0%,-28.0%,-12.8%,50.1µM*,-7.4%
O=C(O)c1ccc(COc2ccccc2[N+](=O)[O-])o1,-2.9%,12.6µM*,0.5%,-1.4%[11.6 µM],?,-9.4%
O=C(COC(=O)CNC(=O)c1ccccc1F)Nc1ncc(Cl)cc1Cl,5.1%,50.1µM*,?,-11.1%[11.6 µM],.,-22.6%
O=C(O)C1CC=CCC1C(=O)Nc1ccc2c(c1)OCCO2 (stereo not given),-0.7%,?,-15.5%,-2.7%,20µM*,-3.7%
COc1ccccc1CNC(=O)c1cnccn1,-8.3%,70.8µM*,?,-16.1%[57.1 µM],39.8µM*,?
COc1cc(C(=O)NCC(=O)OCC(=O)Nc2ncc(Cl)cc2Cl)cc(OC)c1OC,2.4%,-5.9%,79.0%,-15.0%,15.4%,1.6%
C/C(=N\NC(=O)c1ccc(N2CCCC2=O)cc1)c1ccc(O)cc1O,19.9%,-4.1%,44.7µM*,-10.2%[11.6 µM],-1.8%,-21.5%
CCCCOc1ccc(C(=O)NCCc2sc3nc(-c4ccc(OC)cc4)nn3c2C)cc1,0.9%,-11.6%,17.4%,.,4.0%,0.0%[60.1 µM]
COc1cc2nc(N3CCCCC3)nc(NC3CC3)c2cc1OC,?,.,1.7%,.,.,-25.9%
Cc1ccc(C2(SCC(N)C(=O)O)c3ccccc3-c3ccccc32)cc1 (stereo not given),12.7%,22.4µM*,?,-11.6%,.,?
O=C(C[n+]1cccc(Br)c1)c1ccc(I)cc1,-1.1%,.,27.3%,.,.,4.7%
CC(C)c1ccc(CN(C(=O)/C=C/c2ccco2)C2CCS(=O)(=O)C2)cc1 (stereo not given),-8.1%,?,?,?,?,-24.5%
Cc1cccc(NC(=O)c2cnc3sc(N4CCCC4)nn3c2=O)c1C,0.8%,-13.1%,2.2%,.,1.1%,1.8%
Cc1cc(/C=C/c2ccc3cc(N(C)C)ccc3[n+]2C)c(C)n1-c1ccccc1,.,.,.,.,.,28.2µM*
COC(=O)CCCC1=CC2=CC(=O)C(C)(OC(=O)c3cccs3)C(=O)C2=CN1C1CCCC1 (stereo not given),10.4%,1.3%,?,-8.2%[57.1 µM],6.4%,-8.1%
COc1ccccc1-n1c(/C=C/c2c(C)n(C)c3ccccc23)nc2ccccc2c1=O,-22.1%,-19.4%,?,.,9.0%,-43.6%
CCN(CC)CCN(C(=O)c1ccco1)c1nc2c(C)c(C)ccc2s1,-20.6%,-4.7%,-26.9%,.,2.2%,-6.1%

# Screening data deposited in PubChem BioAssay by National Center for Advancing Translational Sciences (NCATS).
